Calls of active or inactive are those of the source. Unless noted, how the calls were made is not given here.
Assays:
[1] = system: Wnt5a (protein binding on small-molecule microarray); experiment: small molecules binding Wnt5a protein – biophysical, small-molecule microarray, 635/667 nm fluorescence, primary screen (AID 1142); conditions: 635 nm fluorescence, higher = more signal;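 further: fluorescence read at 667 nm with signal to noise per printed feature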
[2] = ATP-based viability of Huh7 replicon cells – cell-based, CellTiter-Glo luminescence, basal, 48 h, cytotoxicity control for HCV replication inhibitor project, primary screen (AID 1143); conditions: higher = more signal, called active from +8 up or from −8 down;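 further: Huh7 hepatoma cells carrying a hepatitis C replication reporter with no stimulus; test concentration not given here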
[3] = Pseudomonas biofilm growth suppression – PAO1 strain, BacTiter-Glo luminescence, LB-PBS, primary screen (AID 1144); conditions: P. aeruginosa PAO1 biofilm, 12 h, higher = more signal
[4] = basal CRE-LacZ reporter activity in PC12 – cell-based, unstimulated, primary screen (AID 1145); conditions: no forskolin, luminescence, 4.5 h, higher = more signal, called active from +8 up or from −8 down
[5] = forskolin-driven CRE-LacZ activity in PC12 – cell-based, CRE-LacZ reporter, forskolin-stimulated, primary screen (AID 1146); conditions: luminescence, 4.5 h, higher = more signal, called active from +8 up or from −8 down;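 further: PC12 cells with 6xCRE LacZ reporter stimulated by forskolin 10 µM; beta-galactosidase reporter signal reflecting CREB driven transcription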
[6] = molecular target: Streptavidin (Streptomyces avidinii) (UniProt P22629); experiment: compounds binding control protein streptavidin – biophysical, small-molecule microarray, 635/667 nm fluorescence, artefact control for SMM compound annotation, primary screen (AID 1147); conditions: higher = more signal;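 further: signal reflects streptavidin binding to arrayed compounds as a control protein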
Sequence of Streptavidin (Streptomyces avidinii) (P22629 whole entry, looked up): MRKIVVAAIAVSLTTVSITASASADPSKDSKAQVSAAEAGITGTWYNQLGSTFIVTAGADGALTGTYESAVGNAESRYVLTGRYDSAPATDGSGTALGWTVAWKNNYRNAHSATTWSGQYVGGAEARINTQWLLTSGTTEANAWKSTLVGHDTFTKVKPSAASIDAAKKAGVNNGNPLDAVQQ

[7] = probe aInhba binding on compound microarray – biochemical, small-molecule microarray, 635/667 nm fluorescence, primary screen (AID 1148); conditions: higher = more signal;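 further: score merges 667nm spot fluorescence with signal-to-noise for antibody binding to printed compounds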
Torsin-1A (Homo sapiens) [8] = molecular target: Torsin-1A (Homo sapiens) (UniProt O14656); experiment: TOR1A wild-type binding on microarray – cell lysate, small-molecule microarray, lysate, 635/667 nm, primary screen (AID 1149); conditions: COS7 hTOR1A-WT lysate, 635 nm fluorescence, higher = more signal
Sequence of Torsin-1A (Homo sapiens) (O14656 whole entry, looked up): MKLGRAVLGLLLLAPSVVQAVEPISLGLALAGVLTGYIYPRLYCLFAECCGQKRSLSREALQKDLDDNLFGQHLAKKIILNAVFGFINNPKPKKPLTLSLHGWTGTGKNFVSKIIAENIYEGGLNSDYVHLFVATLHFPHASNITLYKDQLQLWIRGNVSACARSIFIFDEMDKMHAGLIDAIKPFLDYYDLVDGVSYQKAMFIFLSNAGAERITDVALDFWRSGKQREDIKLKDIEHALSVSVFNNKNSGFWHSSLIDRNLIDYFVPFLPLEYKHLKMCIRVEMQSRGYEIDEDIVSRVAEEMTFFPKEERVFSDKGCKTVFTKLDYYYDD

Torsin-1A (Homo sapiens) [9] = molecular target: Torsin-1A (Homo sapiens) (UniProt O14656); experiment: torsin A mutant lysate binding on microarrays – cell lysate, small-molecule microarray, COS7 lysate, 635/667 nm fluorescence, primary screen (AID 1150); conditions: COS7 hTOR1A mutant lysate, 635 nm fluorescence, higher = more signal;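 further: score pools 667 nm emission and signal to noise measuring lysate protein binding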
[10] = system: Sonic hedgehog protein (Shh); experiment: Sonic hedgehog microarray binding compounds – biochemical, small-molecule microarray, 635/667 nm fluorescence, primary screen (AID 1151); conditions: 635 nm fluorescence, higher = more signal;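 further: Shh protein binding to compounds spotted on small-molecule microarray slides; score combines spot fluorescence intensity with signal-to-noise across triplicate slides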
[11] = optical density shifts of acrAB sulA E. coli – strain DRC41, OD650, 48 h, E. coli filamentation inducer project, primary screen (AID 1152); conditions: higher = more signal, called active from +8 up or from −8 down;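 further: E. coli MC1000 strain DRC41 lacking acrAB efflux pump and sulA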
[12] = probe aLefty1 binding on compound microarray – biochemical, small-molecule microarray, 635/667 nm fluorescence, primary screen (AID 1153); conditions: higher = more signal;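 further: score merges spot fluorescence with signal-to-noise ratio from the scanned slide images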
[13] = plasmodial surface anion channel blockers, osmotic lysis – cell-based, P. falciparum Indochina, OD700, 1 h, primary screen (AID 1154); conditions: P. falciparum Indochina infected RBC osmotic lysis, higher = more signal, called active from +8 up or from −8 down
[14] = plasmodial surface anion channel blockers, osmotic lysis – cell-based, P. falciparum Indochina, OD700, 2 h, primary screen (AID 1155);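 further: lysis reports solute entry through the parasite surface anion channel PSAC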; conditions: P. falciparum Indochina infected erythrocytes, higher = more signal, called active from +8 up or from −8 down
[15] = changes in parasitized red cell lysis, either direction – P. falciparum Indochina, OD700, 3 h, PSAC antagonist project, primary screen (AID 1156); conditions: P. falciparum-infected erythrocytes, osmotic lysis, higher = more signal, called active from +8 up or from −8 down
[16] = plasmodial surface anion channel blockers, osmotic lysis – cell-based, P. falciparum Indochina, OD700, 18 h, primary screen (AID 1157); conditions: P. falciparum Indochina infected erythrocytes, osmotic lysis OD700, 18 h; higher = more signal, called active from +8 up or from −8 down
[17] = S6 kinase pathway phospho-S6 level changes – cell-based, A549, cytoblot, luminescence, serum-stimulated, primary screen (AID 1158); conditions: 5 h, higher = more signal;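 further: serum-stimulated A549 lung adenocarcinoma cells; signal is phosphorylated S6 detected by cytoblot immunostaining with HRP secondary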
[18] = molecular target: NADPH oxidase 2 (Homo sapiens) (UniProt P04839); experiment: compounds shifting NOX2 Amplex Red fluorescence – cell-based, HEK293-NOX2, PMA-stimulated, NOX inhibitor project, primary screen (AID 1159); conditions: 45 min, higher = more signal, called active from +8 up or from −8 down; further: test concentration not given here
Sequence of NADPH oxidase 2 (Homo sapiens) (P04839 whole entry, looked up): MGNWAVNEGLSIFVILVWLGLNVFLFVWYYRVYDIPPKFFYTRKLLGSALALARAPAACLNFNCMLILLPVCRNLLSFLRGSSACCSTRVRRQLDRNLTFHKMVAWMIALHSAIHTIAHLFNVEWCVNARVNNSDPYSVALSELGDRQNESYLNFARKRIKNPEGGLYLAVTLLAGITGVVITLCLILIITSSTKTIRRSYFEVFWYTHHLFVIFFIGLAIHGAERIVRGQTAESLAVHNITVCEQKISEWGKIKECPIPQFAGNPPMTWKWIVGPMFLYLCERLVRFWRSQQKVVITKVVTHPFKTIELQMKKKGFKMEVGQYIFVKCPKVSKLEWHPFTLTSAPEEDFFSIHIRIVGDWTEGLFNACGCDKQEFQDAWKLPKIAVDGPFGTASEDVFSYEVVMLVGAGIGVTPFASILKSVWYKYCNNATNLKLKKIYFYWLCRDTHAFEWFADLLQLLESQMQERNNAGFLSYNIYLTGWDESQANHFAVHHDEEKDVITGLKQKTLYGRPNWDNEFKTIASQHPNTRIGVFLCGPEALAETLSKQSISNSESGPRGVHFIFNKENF

[19] = molecular target: NADPH oxidase 4 (Homo sapiens) (UniProt Q9NPH5); experiment: compounds shifting NOX4 Amplex Red fluorescence – cell-based, HEK293-NOX4, tetracycline-induced, NOX inhibitor project, primary screen (AID 1160); conditions: HEK293-NOX4, Amplex Red H2O2 fluorescence, 45 min; higher = more signal, called active from +8 up or from −8 down
Sequence of NADPH oxidase 4 (Homo sapiens) (Q9NPH5 whole entry, looked up): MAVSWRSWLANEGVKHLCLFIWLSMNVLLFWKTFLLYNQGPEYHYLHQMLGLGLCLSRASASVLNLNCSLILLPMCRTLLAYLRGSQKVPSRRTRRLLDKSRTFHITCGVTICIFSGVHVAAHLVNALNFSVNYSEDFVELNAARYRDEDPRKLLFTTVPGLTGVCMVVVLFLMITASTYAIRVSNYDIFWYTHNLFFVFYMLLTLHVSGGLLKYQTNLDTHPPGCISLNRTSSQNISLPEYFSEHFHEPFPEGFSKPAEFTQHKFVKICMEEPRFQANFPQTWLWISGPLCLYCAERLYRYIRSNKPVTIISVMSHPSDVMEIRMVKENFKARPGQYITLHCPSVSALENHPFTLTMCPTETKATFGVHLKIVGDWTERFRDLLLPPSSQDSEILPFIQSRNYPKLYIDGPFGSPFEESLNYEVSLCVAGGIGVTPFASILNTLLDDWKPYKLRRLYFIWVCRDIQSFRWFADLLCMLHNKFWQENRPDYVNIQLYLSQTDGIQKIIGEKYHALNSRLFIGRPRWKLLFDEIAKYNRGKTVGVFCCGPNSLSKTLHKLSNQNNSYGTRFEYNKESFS

[20] = molecular target: NADPH oxidase 5 (Homo sapiens) (UniProt Q96PH1); experiment: compounds shifting NOX5 Amplex Red fluorescence – cell-based, HEK293-NOX5, NOX inhibitor project, primary screen (AID 1161); conditions: HEK293-NOX5, ionomycin, 45 min, higher = more signal
Sequence of NADPH oxidase 5 (Homo sapiens) (Q96PH1 whole entry, looked up): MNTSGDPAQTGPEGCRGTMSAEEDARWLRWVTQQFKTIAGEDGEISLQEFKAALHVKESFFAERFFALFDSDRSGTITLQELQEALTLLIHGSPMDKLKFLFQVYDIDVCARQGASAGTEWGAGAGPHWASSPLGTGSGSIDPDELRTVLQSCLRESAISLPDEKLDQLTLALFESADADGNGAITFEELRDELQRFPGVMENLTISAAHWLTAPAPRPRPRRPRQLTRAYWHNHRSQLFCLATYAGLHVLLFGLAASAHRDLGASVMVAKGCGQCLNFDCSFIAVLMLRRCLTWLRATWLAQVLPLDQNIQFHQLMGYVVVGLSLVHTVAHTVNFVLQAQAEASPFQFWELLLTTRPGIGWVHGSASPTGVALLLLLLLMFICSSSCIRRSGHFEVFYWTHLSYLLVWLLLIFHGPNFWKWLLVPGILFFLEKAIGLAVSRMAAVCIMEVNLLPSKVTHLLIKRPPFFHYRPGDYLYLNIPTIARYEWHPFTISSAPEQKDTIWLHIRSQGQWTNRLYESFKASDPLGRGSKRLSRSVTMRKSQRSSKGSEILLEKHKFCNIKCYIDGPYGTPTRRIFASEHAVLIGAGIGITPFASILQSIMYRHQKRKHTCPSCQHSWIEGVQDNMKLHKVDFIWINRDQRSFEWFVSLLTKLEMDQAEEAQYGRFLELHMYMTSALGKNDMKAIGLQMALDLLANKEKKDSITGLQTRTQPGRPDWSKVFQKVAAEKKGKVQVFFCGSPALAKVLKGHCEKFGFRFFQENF

Structure (SMILES) | composite z-score [1] | z-score [2] | z-score [3] | z-score [4] | z-score [5] | composite z-score [6] | composite z-score [7] | composite z-score (Torsin-1A (Homo sapiens) [8]) | composite z-score (Torsin-1A (Homo sapiens) [9]) | composite z-score [10] | z-score [11] | composite z-score [12] | z-score [13] | z-score [14] | z-score [15] | z-score [16] | z-score [17] | z-score [18] | z-score [19] | z-score [20]
O=C1O[C@@H](c2ccccc2)[C@@H](c2ccccc2)N2[C@@H](c3ccc(O)cc3)[C@]3(C(=O)Nc4ccc(C#CC5(O)CCCCCC5)cc43)[C@@H](C(=O)N3CCN(c4ncccn4)CC3)[C@H]12 | 0.149 | -1.37 (inactive) | -0.775 (inactive) | -0.231 (inactive) | 0.204 (inactive) | 0.849 | -0.144 | 1.42 | 0.743 | 0.358 | 1.36 (inactive) | 0.214 | 0.0075 (inactive) | -0.443 (inactive) | -5.11 (inactive) | -0.195 (inactive) | -0.181 | 1.07 (inactive) | 0.74 (inactive) | 0.443
COCCOC(=O)N1C(=O)[C@@]2(c3cc(C#Cc4ccc(OC)cc4)ccc31)[C@H](C(N)=O)[C@H]1C(=O)O[C@H](c3ccccc3)[C@H](c3ccccc3)N1[C@@H]2c1ccc(OCCO)cc1 | 0.608 | -4.52 (inactive) | -0.637 (inactive) | -0.598 (inactive) | -0.164 (inactive) | 0.741 | 0.267 | 0.534 | 0.424 | 1.66 | 0.79 (inactive) | 1.45 | 21.2 (active) | 5.69 (inactive) | 1.75 (inactive) | 1.95 (inactive) | -0.0813 | 0.933 (inactive) | -0.164 (inactive) | 1.86
COCCOC(=O)N1C(=O)[C@@]2(c3cc(C#CCCO)ccc31)[C@H](C(=O)N1CCc3cc(OC)c(OC)cc3C1)[C@H]1C(=O)O[C@H](c3ccccc3)[C@H](c3ccccc3)N1[C@@H]2c1ccc(OCCO)cc1 | 0.667 | -2.99 (inactive) | -1.11 (inactive) | 0.362 (inactive) | -1.27 (inactive) | 0.675 | 0.077 | 0.284 | 0.89 | 2.13 | 1.42 (inactive) | 0.113 | 4.67 (inactive) | 1.02 (inactive) | 0.138 (inactive) | -0.0492 (inactive) | 1.26 | 1.35 (inactive) | 1.07 (inactive) | 1.44
CC(C)C[C@@H]1NC(=O)[C@@]23C(=O)N[C@@H](Cc4ccccc4)C2[C@H](C)[C@@]2(C)O[C@H]2C3/C=C/C/C=C\CNC(=O)[C@@H]2CCCN2C1=O (stereo not given in full) | -0.0917 | -0.577 (inactive) | 0.595 (inactive) | 1.12 (inactive) | -0.2 (inactive) | -0.767 | 0.0051 | 0.249 | 0.0725 | 0.468 | -0.797 (inactive) | -0.234 | 0.918 (inactive) | 0.182 (inactive) | -0.551 (inactive) | 0.01 (inactive) | 0.226 | 0.593 (inactive) | 1.14 (inactive) | 0.579
O=C1O[C@H](c2ccccc2)[C@H](c2ccccc2)N2[C@H]1[C@@H](C(=O)N1CCCCCCC1)[C@]1(C(=O)Nc3ccc(C#CCCO)cc31)[C@H]2c1ccc(OCCO)cc1 | 2.02 | -2.18 (inactive) | 0.278 (inactive) | -1.42 (inactive) | -0.757 (inactive) | 4.02 | 1.82 | 3.41 | 3.46 | 2.35 | 0.543 (inactive) | 3.09 | 10.3 (active) | 2.04 (inactive) | 1.21 (inactive) | 1.02 (inactive) | 0.456 | 1.11 (inactive) | 0.597 (inactive) | 1.25
N#Cc1ccc(NN2C(C(O)c3ccccc3)C=CC3C(=O)N(c4ccccc4)C(=O)C32)cc1 (stereo not given) | 0.213 | 0.574 (inactive) | -0.121 (inactive) | -1.11 (inactive) | 1.06 (inactive) | 0.475 | 0.11 | 0.408 | -0.0163 | -0.67 | -1.28 (inactive) | 0.0077 | 9.06 (active) | 0.611 (inactive) | 1.65 (inactive) | 0.58 (inactive) | -0.823 | -2.08 (inactive) | -5.5 (inactive) | -3.44
CN(C)C(=O)[C@@]1(CCS(=O)(=O)c2ccccc2)N=C(c2ccc(OCCCO)cc2)O[C@H]1c1ccccc1CN=[N+]=[N-] | 0.909 | -3.95 (inactive) | -0.873 (inactive) | -0.151 (inactive) | -0.607 (inactive) | 1.13 | 0.148 | 1.07 | 0.351 | 0.159 | 1.1 (inactive) | 0.375 | 24 (active) | 4.2 (inactive) | 0.344 (inactive) | -0.48 (inactive) | 1.12 | -1.49 (inactive) | 0.083 (inactive) | -0.558
COc1cc2c(cc1OC)CN(C(=O)[C@@H]1[C@H]3C(=O)O[C@H](c4ccccc4)[C@H](c4ccccc4)N3[C@H](c3ccc(OCCO)cc3)[C@@]13C(=O)Nc1ccc(C#CCCO)cc13)CC2 | 0.452 | -4.91 (inactive) | -1.07 (inactive) | -0.465 (inactive) | 0.0283 (inactive) | 1.64 | -0.0812 | 0.431 | 0.755 | 1.25 | 2.02 (inactive) | 0.273 | 2.85 (inactive) | 0.0851 (inactive) | 0.464 (inactive) | -1.1 (inactive) | 1.71 | -0.303 (inactive) | -0.458 (inactive) | -4.23
COCCOC(=O)N1C(=O)[C@@]2(c3cc(C#CCC(C(=O)OC)C(=O)OC)ccc31)[C@H](c1ccc(OCCO)cc1)N1[C@H](c3ccccc3)[C@H](c3ccccc3)OC(=O)[C@H]1[C@@H]2C(N)=O | 0.0271 | -1.29 (inactive) | 0.719 (inactive) | 0.892 (inactive) | 1.64 (inactive) | 0.576 | 0.13 | 0.337 | 1.01 | 0.989 | -0.361 (inactive) | -0.147 | 5.25 (inactive) | 1.58 (inactive) | 0.478 (inactive) | 0.59 (inactive) | 0.702 | 2.17 (inactive) | 0.988 (inactive) | 0.717
